Data taken from the supplement of paper PMC13380429.
Counter-ions that a name gives are not always drawn.

Test system: Vero E6 infected with SARS-CoV-2
Test: inhibition of SARS-CoV-2 cytopathic effect; higher = more antiviral protection, active = above 15
Conditions: 48 h

Measured: inhibition of SARS-CoV-2 cytopathic effect

CC(C)(C)c1cc(C(C)(C)C)c2c(c1)C(O)(C(F)(F)F)C(=O)O2 (racemic)
inactive: 1 nM 5.52% | 8.33 nM 2.66% | 100 nM 4.61% | 833.33 nM -0.2% | 10000 nM -1.15%

CCN(c1cc(C#CCN2CCOCC2)cc(C(=O)NCc2c(C)cc(C)[nH]c2=O)c1C)[C@H]1CC[C@H](N(C)CCOC)CC1
inactive: 1 nM -1.56% | 8.33 nM -1.99% | 100 nM 3.36% | 833.33 nM -2.9% | 10000 nM -5.69%

Oc1ccc(Cl)c2c1CCC2 [chlorindanol]
inactive: 1 nM 1.21% | 8.33 nM -1.76% | 100 nM -1.84% | 833.33 nM -1.95% | 10000 nM 4.12%

NC[C@H]1O[C@H](O[C@H]2[C@H](O)[C@@H](O[C@H]3O[C@H](CO)[C@@H](O)[C@H](N)[C@H]3O)[C@H](N)C[C@@H]2N)[C@H](O)[C@@H](O)[C@@H]1O [kanamycin]
inactive: 1 nM 1.47% | 8.33 nM 2.23% | 100 nM 2.41% | 833.33 nM 3.53% | 10000 nM -0.06%

C[C@]12CCC(=O)C[C@@H]1CC[C@@H]1[C@@H]2CC[C@]2(C)[C@@H](O)CC[C@@H]12 [Dihydrotestosterone]
inactive: 1 nM -0.75% | 8.33 nM -1.02% | 100 nM -1.92% | 833.33 nM -2.8% | 10000 nM -3.3%

O=C(NCCO)c1cc(C(=O)NCCO)cc(C(=O)NCCO)c1
inactive: 1 nM -0.77% | 8.33 nM -1.01% | 100 nM -1.2% | 833.33 nM -1.25% | 10000 nM 0.61%

CCN(C(=O)c1c(O)c2c(Cl)cccc2n(C)c1=O)c1ccccc1 [laquinimod]
inactive: 1 nM 1.55% | 8.33 nM -0.45% | 100 nM 0.71% | 833.33 nM -5.3% | 10000 nM -6.25%

Nc1ccc(C(=O)Oc2ccccc2)c(O)c1 [phenyl-aminosalicylate]
inactive: 1 nM -11% | 8.33 nM -5.77% | 100 nM -10.6% | 833.33 nM -10.7% | 10000 nM -9.73%

COc1cc(C(C)=O)ccc1OCCCN1CCC(c2noc3cc(F)ccc23)CC1 [iloperidone]
inactive: 1 nM -1.11% | 8.33 nM -0.19% | 100 nM 0.99% | 833.33 nM -0.53% | 10000 nM -3.95%

CCOc1ccccc1OCC1CNCCO1 (stereo not given) [viloxazine]
inactive: 1 nM 5.7% | 8.33 nM 7.03% | 100 nM 7.67% | 833.33 nM 2.71% | 10000 nM 3.05%

CC(=O)NCCC(=O)N[C@@H](Cc1c[nH]cn1)C(=O)O [N-acetylcarnosine]
inactive: 1 nM 1.19% | 8.33 nM 1.23% | 100 nM -0.15% | 833.33 nM -2.97% | 10000 nM 4.18%

C[C@@]1(CO)[C@H](O)CC[C@@]2(C)[C@H]1CC[C@H]1C[C@@H]3C[C@@]12CC[C@]3(O)CO [aphidicolin]
inactive: 1 nM -5.87% | 8.33 nM -3.68% | 100 nM -2.81% | 833.33 nM -0.76% | 10000 nM -2.66%

Cc1ncc([N+](=O)[O-])n1CC(O)CN1CCOCC1 (stereo not given) [morinidazole]
inactive: 1 nM -0.31% | 8.33 nM -0.21% | 100 nM -0.51% | 833.33 nM -1.22% | 10000 nM -0.64%

CC(=O)O[C@H]1C[C@@]2(C)[C@@H](C[C@@H](O)[C@H]3[C@@]4(C)CC[C@@H](O)[C@@H](C)[C@@H]4CC[C@@]32C)/C1=C(\CCC=C(C)C)C(=O)O [fusidic-acid]
inactive: 1 nM -0.53% | 8.33 nM 0.07% | 100 nM -1.13% | 833.33 nM -8.51% | 10000 nM -1.02%

CCCCC1=NC2(CCCC2)C(=O)N1Cc1ccc(-c2ccccc2-c2nnn[nH]2)cc1 [irbesartan]
inactive: 1 nM -1.49% | 8.33 nM -0.93% | 100 nM 0.89% | 833.33 nM 1.9% | 10000 nM 0.85%

Cc1ccccc1N1CCN(CCc2nnc3n2CCCC3)CC1 [dapiprazole]
inactive: 1 nM -2.9% | 8.33 nM -2.22% | 100 nM 0.65% | 833.33 nM -0.37% | 10000 nM 0.44%

N#Cc1ccc(N2N=C3c4ccc(C(=O)O)cc4CC[C@@H]3[C@@H]2C2CCCC2)cc1Cl
inactive: 1 nM 7.07% | 833.33 nM 4.59% | 10000 nM 10.2%
active: 8.33 nM 18% | 100 nM 18.3%

CNC(=O)N(C)N=O [nitrosodimethylurea]
inactive: 1 nM -0.7% | 8.33 nM -0.84% | 100 nM -4.76% | 833.33 nM 1.42% | 10000 nM -2.36%

Cc1cccc(C)c1NC(=O)CN1CCN(CCCC(c2ccc(F)cc2)c2ccc(F)cc2)CC1 [lidoflazine]
inactive: 1 nM -2.3% | 8.33 nM 0.7% | 100 nM 0.47% | 833.33 nM -1.87% | 10000 nM -10.2%

Cc1cc(C)c(Nc2ccnc(Nc3ccc(C#N)cc3)n2)c(C)c1 [dapivirine]
inactive: 1 nM -0.02% | 8.33 nM -0.53% | 100 nM 0.06% | 833.33 nM 2.16% | 10000 nM -8.23%

O=C(O)/C=C/CO [trans-4-hydroxycrotonic-acid]
inactive: 1 nM 2.26% | 8.33 nM 3.93% | 100 nM 1.39% | 833.33 nM 5.18% | 10000 nM 4.35%

CNCCc1cnc[nH]1 [N-alpha-methylhistamine-dihydrochloride]
inactive: 1 nM 0.16% | 8.33 nM 2.71% | 100 nM 2.12% | 833.33 nM -0.59% | 10000 nM 1.37%

N#Cc1ccc2[nH]c(O)c(-c3ccc(CN4CCOCC4)cn3)c2c1
inactive: 1 nM -0.78% | 8.33 nM -0.13% | 100 nM -0.01% | 833.33 nM 4.77% | 10000 nM 11.4%

CC(C)[C@@H](C)/C=C/[C@@H](C)[C@H]1CC[C@H]2/C(=C/C=C3\C[C@@H](O)CC[C@@H]3C)CCC[C@]12C [dihydrotachysterol]
inactive: 1 nM -0.76% | 8.33 nM 0.52% | 100 nM -1.39% | 833.33 nM -0.26% | 10000 nM -0.14%

CC(=O)OCC1=C(C(=O)O)N2C(=O)[C@@H](NC(=O)CS/C(=N/C(C)C)NC(C)C)[C@H]2SC1 [cefathiamidine]
inactive: 1 nM -0.52% | 8.33 nM -0.04% | 100 nM 1.14% | 833.33 nM 0.34% | 10000 nM 0.26%

COc1ccccc1OCC(O)CO (stereo not given) [guaifenesin]
inactive: 1 nM 1.29% | 8.33 nM 1.07% | 100 nM 0% | 833.33 nM 0.99% | 10000 nM 0.94%

CCCCN1[C@@H]2CC[C@H]1C[C@@H](OC(c1ccc(F)cc1)c1ccc(F)cc1)C2
inactive: 1 nM -4.04% | 8.33 nM 0.46% | 100 nM 3.9% | 833.33 nM 2.41%
active: 10000 nM 37%

Nc1c2c(nc3c1CCC3)CCCC2 [ipidacrine]
inactive: 1 nM 1.46% | 8.33 nM 1.94% | 100 nM 1.19% | 833.33 nM 0.32% | 10000 nM 3.14%

CCOC(=O)c1ncn2c1CN(C)C(=O)c1cc(N=[N+]=[N-])ccc1-2
inactive: 1 nM 3.15% | 8.33 nM 7.03% | 100 nM 2.59% | 833.33 nM -0.14% | 10000 nM -2.15%

CSc1nc(NC2CCCC2)c([N+](=O)[O-])c(NC2CCCC2)n1
inactive: 1 nM -0.65% | 8.33 nM -0.38% | 100 nM 1.31% | 833.33 nM -0.4% | 10000 nM -0.11%

CN1CCc2cc(Cl)c(O)cc2[C@@H](c2ccccc2)C1
inactive: 1 nM 10.5% | 8.33 nM 6.47% | 100 nM 7.29% | 833.33 nM 2.11% | 10000 nM -0.78%

CN1C[C@H](C(=O)N[C@]2(C)O[C@@]3(O)[C@@H]4CCCN4C(=O)[C@H](Cc4ccccc4)N3C2=O)C[C@@H]2c3cccc4[nH]cc(c34)C[C@H]21 [dihydroergotamine]
inactive: 1 nM 0.49% | 8.33 nM 0.5% | 100 nM 2.21% | 833.33 nM -0.8% | 10000 nM 2.88%

COc1ccc(S(=O)(=O)N2CCCN(S(=O)(=O)c3ccc(OC)c(OC)c3)CC2)cc1OC
inactive: 1 nM -2.26% | 8.33 nM -1.47% | 100 nM -0.96% | 833.33 nM -5.53% | 10000 nM 6.2%

Cc1ccc(-c2nc3ccc(C)cn3c2CC(=O)N(C)C)cc1
inactive: 1 nM 0.77% | 8.33 nM 1.21% | 100 nM 0.45% | 833.33 nM 1.14% | 10000 nM -2.98%

COc1ccc(Nc2nccc(NCCO)n2)cc1 [cardiogenol-C]
inactive: 1 nM 0.83% | 8.33 nM -0.02% | 100 nM -0.4% | 833.33 nM 0.3% | 10000 nM 1.2%

CO[C@H]1CC[C@@H](C(=O)c2ccc3nc4c(cc3c2)CCCO4)CC1
inactive: 1 nM -1.37% | 8.33 nM 0.02% | 100 nM -1.45% | 833.33 nM -0.98% | 10000 nM -2.81%

[NH-]c1c[n+](N2CCOCC2)no1 [linsidomine]
inactive: 1 nM 0.45% | 8.33 nM 3.55% | 100 nM 0.57% | 833.33 nM -0.32% | 10000 nM 1.99%

Cc1c(C2CCN(CCc3ccccc3)CC2)noc1-c1ccc(Cl)cc1
inactive: 1 nM -1.74% | 8.33 nM 5.24% | 100 nM 6.13% | 833.33 nM 4.32% | 10000 nM -5.7%

CCCCCCCCCCCCCCCCCCOP(=O)([O-])OC1CC[N+](C)(C)CC1 [perifosine]
inactive: 1 nM 0.3% | 8.33 nM -1.34% | 100 nM -0.76% | 833.33 nM -1.89% | 10000 nM -0.93%
